Data on 19 compounds can be found in PubChem BioAssay.

“And” between values parts separate entries of the source, which are not always exact repeats. Identical values can stand only once. Values without a mark were called inactive. For some assays here: Entries with a potency or affinity are not part of this list. The source made the active and inactive calls. Unless noted, how the calls were made is not given here.

The nature of test [1]: antimalarial activity against Dd2 strain (AID 2302;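 active means growth inhibition above 50% at the single 2 µM test dose, taken to imply half-maximal potency below 2 µM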;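 further: 0% = DMSO untreated growth and 100% = chloroquine plus artemisinin killed control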). As to conditions: P. falciparum Dd2 in RBCs, LDH growth readout, 72 h; at 2 µM; active compounds read high.
A short description of test [2]: HepG2 cytotoxicity, primary screen, cytotoxicity control for P. falciparum antimalarial project, cell-based, ATP luminescence (AID 2303;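 active means inhibition above 50%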;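 further: 0% = DMSO wells and 100% = digitonin-killed cells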). As to conditions: HepG2 viability, 24-48 h, at 10 µM, active compounds read high.
For test [3], the target named is L-lactate dehydrogenase (Plasmodium falciparum (isolate CDC / Honduras)) (UniProt Q27743). The test can be described thus: PfLDH activity inhibition – cell lysate, 3D7 strain, counter-screen for P. falciparum growth inhibition project (AID 2304).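 Further: 0% = vehicle and 100% = reference inhibitor.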 As to conditions: P. falciparum 3D7 crude extract, LDH APAD/NBT absorbance; at 2 µM; active compounds read high. A general note: Counterscreens check selectivity or assay interference.
L-lactate dehydrogenase (Plasmodium falciparum (isolate CDC / Honduras)), sequence (Q27743 whole entry, looked up): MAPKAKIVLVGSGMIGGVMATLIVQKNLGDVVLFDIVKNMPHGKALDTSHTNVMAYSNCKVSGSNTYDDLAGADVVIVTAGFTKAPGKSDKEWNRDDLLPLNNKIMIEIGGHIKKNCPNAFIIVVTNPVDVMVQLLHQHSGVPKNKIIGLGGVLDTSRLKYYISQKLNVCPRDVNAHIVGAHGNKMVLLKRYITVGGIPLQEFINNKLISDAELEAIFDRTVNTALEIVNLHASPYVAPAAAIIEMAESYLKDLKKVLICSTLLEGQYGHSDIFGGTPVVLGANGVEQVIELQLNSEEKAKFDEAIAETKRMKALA

Test [4] is described as follows: inhibition of 3D7 malaria parasite growth – strain 3D7 (AID 2306).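 Further: 0% = DMSO wells and 100% = chloroquine plus artemisinin control wells.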 As to conditions: P. falciparum 3D7 erythrocytic growth, LDH absorbance, 72 h; at 2 µM; active compounds read high.
The target in test [5] is Calcium-dependent protein kinase 1 (Plasmodium falciparum (isolate 3D7)) (UniProt P62344). Put plainly: PfCDPK1 kinase inhibitors, biochemical, TCAMS library (AID 1159585; cut-off not given, nearly all actives have IC50 up to about 0.98 µM;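 further: inhibitors leave more ATP so luminescence rises with inhibition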). As to conditions: recombinant PfCDPK1, Kinase-Glo ATP depletion luminescence. On the technique in general: Kinase-Glo measures the ATP left after a reaction by luminescence.
Calcium-dependent protein kinase 1 (Plasmodium falciparum (isolate 3D7)), sequence (P62344 whole entry, looked up): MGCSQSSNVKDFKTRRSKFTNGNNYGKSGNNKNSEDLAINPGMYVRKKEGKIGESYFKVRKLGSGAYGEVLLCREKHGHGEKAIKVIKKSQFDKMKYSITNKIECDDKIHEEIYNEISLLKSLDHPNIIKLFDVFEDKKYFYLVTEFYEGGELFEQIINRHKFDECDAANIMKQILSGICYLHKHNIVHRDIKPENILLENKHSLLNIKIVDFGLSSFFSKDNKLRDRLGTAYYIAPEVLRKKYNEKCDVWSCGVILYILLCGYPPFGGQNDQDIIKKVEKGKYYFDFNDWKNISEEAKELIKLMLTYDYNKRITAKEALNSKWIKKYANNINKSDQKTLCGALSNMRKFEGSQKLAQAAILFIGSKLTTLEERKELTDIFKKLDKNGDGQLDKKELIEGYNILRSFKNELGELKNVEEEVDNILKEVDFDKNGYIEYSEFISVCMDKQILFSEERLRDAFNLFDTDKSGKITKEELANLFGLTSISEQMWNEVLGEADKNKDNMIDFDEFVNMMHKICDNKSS
Test [6] concerns the target Plasmodium falciparum protein kinase 6 (PK6, PF3D7_1337100) (UniProt Q8IDW1). Put plainly: PfPK6 kinase inhibitors, biochemical, TCAMS library (AID 1159586). As to conditions: recombinant PfPK6, Kinase-Glo ATP depletion luminescence.
Test [7] addresses Protein kinase 7 (PK7), Plasmodium falciparum 3D7 (PF3D7_0213400) (UniProt Q7YTF7). The test can be described thus: inhibition of Plasmodium PK7 catalytic activity – biochemical, TCAMS antimalarial set, Kinase-Glo luminescence (AID 1159587). As to conditions: recombinant PfPK7, Kinase-Glo ATP depletion luminescence.
For test [8], the target named is Calcium-dependent protein kinase 4 (Plasmodium falciparum (isolate 3D7)) (UniProt Q8IBS5). The test can be described thus: PfCDPK4 kinase inhibitors, biochemical, TCAMS library (AID 1159588; cut-off not given, nearly all actives have IC50 up to about 0.91 µM). As to conditions: recombinant PfCDPK4, Kinase-Glo ATP depletion luminescence.
Calcium-dependent protein kinase 4 (Plasmodium falciparum (isolate 3D7)), sequence (Q8IBS5 whole entry, looked up): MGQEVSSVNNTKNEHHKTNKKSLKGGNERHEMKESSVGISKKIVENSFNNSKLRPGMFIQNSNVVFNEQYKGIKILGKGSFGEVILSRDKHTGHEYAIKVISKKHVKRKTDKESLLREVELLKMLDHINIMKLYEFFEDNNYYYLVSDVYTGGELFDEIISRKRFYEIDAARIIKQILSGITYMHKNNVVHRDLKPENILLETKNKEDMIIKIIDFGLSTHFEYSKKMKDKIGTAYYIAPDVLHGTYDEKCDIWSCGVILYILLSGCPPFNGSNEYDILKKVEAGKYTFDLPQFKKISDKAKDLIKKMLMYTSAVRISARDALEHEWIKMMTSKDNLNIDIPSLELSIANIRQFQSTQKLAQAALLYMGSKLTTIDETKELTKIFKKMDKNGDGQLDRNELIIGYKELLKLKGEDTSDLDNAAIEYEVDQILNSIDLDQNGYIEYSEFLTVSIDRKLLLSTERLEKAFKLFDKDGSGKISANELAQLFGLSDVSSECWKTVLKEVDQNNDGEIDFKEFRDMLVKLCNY

Protein kinase 7 (PK7), Plasmodium falciparum 3D7 (PF3D7_0213400), sequence (Q7YTF7 1-343): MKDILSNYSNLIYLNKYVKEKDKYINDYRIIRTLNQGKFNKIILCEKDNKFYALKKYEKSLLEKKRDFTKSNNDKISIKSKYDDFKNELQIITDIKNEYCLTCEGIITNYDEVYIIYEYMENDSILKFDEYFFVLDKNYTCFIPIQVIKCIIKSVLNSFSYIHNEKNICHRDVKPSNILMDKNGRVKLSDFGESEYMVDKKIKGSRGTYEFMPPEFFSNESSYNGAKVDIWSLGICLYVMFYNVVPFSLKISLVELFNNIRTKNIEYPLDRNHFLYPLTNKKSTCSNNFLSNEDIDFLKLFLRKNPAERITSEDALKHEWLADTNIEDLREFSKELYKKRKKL
Plasmodium falciparum protein kinase 6 (PK6, PF3D7_1337100), sequence (Q8IDW1 1-305): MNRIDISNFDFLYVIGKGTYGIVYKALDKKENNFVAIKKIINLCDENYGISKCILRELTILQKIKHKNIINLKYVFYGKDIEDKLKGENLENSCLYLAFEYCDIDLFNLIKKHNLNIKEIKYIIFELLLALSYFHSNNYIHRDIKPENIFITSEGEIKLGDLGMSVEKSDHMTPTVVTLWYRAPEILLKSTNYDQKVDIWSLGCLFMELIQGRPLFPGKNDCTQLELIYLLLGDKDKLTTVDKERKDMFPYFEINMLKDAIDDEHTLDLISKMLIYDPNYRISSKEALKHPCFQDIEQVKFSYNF

For the compound `CC[C@H]1CN2CC[C@H]1C[C@H]2[C@H](O)c1cc(Cl)nc2ccc(OC)cc12`, the growth inhibition in test [1] is 92% (active); in test [4], 101% (active). Also, the inhibition in test [2] is 0%; in test [3] it was 2%. In addition, the outcome in test [5], in test [6], in test [7] and in test [8] was inactive.

With `CCOc1ccc2nccc([C@@H](O)[C@@H]3C[C@@H]4CCN3C[C@@H]4CC)c2c1`, the growth inhibition in test [1] is 99% (active) and 51% (active); in test [4], 98% (active) and 99% (active). The inhibition in test [2] is 24% and 1%; in test [3], 2% and -2%. For the same compound, the result in test [5], in test [6], in test [7] and in test [8] was inactive.

`CCCCC1(NC(=O)[C@H](CC(C)C)Nc2ccc(C#N)c3ccccc23)CCCCC1`: the results for the growth inhibition in test [1] and in test [4] were 47% and 96% (active), respectively. For the same compound, the inhibition in test [2] is 37%; in test [3], 5%. The outcome in test [5], in test [6], in test [7] and in test [8] was inactive.

As for `Cc1cccc2[nH]cc(C3CCN(CC4CCC(NC(=O)/C=C/c5ccc(Cl)c(Cl)c5)CC4)CC3)c12` (configuration not stated), the results for the growth inhibition in test [1] and in test [4] were 97% (active) and 101% (active), respectively. Also, the inhibition was 88% (active) in test [2] and -4% in test [3]. Further, the result in test [5], in test [6], in test [7] and in test [8] was inactive.

As to `S=C(Nc1ccc2c(c1)OCCO2)NC1CCC(CN2CCC(c3c[nH]c4ccccc34)CC2)CC1` (configuration not stated), the growth inhibition was 7% and 1% in test [1]; 96% (active) and 92% (active) in test [4]. Besides, the inhibition in test [2] was 31% and 32%; in test [3], -8% and -1%. The result in test [5], in test [6], in test [7] and in test [8] was inactive.

`COc1ccc(C=CC(=O)N2CCC(CN3CCC(c4c[nH]c5ccccc45)CC3)CC2)cc1OC`: the growth inhibition was 4% in test [1] and 94% (active) in test [4]. The inhibition in test [2] was 20%; in test [3], 0%. For the same compound, the outcome in test [5], in test [6], in test [7] and in test [8] was inactive.

As to `Cc1csc(-c2ccc3[nH]cc(C4=CCN(C)CC4)c3c2)n1`, the growth inhibition in test [1] is 78% (active); in test [4], 93% (active). The figures for the inhibition in test [2] and in test [3] were 10% and -3%, respectively. Also, the outcome in test [5], in test [6], in test [7] and in test [8] was inactive.

Take `O=C(/C=C/c1ccc(Cl)c(Cl)c1)N1CCC(CN2CCC(c3cn(CC(=O)N4CCCCC4)c4ccccc34)CC2)CC1`: the growth inhibition in test [1] is 65% (active); in test [4] it was 100% (active). Further, the values for the inhibition in test [2] and in test [3] were 52% (active) and -2%, respectively. Further, the result in test [5], in test [6], in test [7] and in test [8] was inactive.

For `CC[C@H]1CN2CC[C@@H]1C[C@H]2[C@H](O)c1cc(-c2ccc(F)cc2)nc2ccc(O)cc12`, the growth inhibition in test [1] and in test [4] was 99% (active) each time. Moreover, the inhibition was 25% in test [2] and -2% in test [3]. Further, the result in test [5], in test [6], in test [7] and in test [8] was inactive.

Take `CC[C@H]1CN2CC[C@H]1C[C@H]2[C@H](O)c1cc(N2CCCC2)nc2ccc(OC)cc12`: the growth inhibition in test [1] was 100% (active); in test [4], 98% (active). In addition, the values for the inhibition in test [2] and in test [3] were -13% and 6%, respectively. The outcome in test [5], in test [6], in test [7] and in test [8] was inactive.

With `COc1cccc(C(=O)C2CC2CN2CC=C(c3c[nH]c4ccc(OC)nc34)CC2)c1` (configuration not stated), the growth inhibition is 89% (active) in test [1] and 94% (active) in test [4]. In addition, the inhibition is 8% in test [2] and -2% in test [3]. The result in test [5], in test [6], in test [7] and in test [8] was inactive.

With `COc1ccc(CN2CCN(CCOC(c3ccc(F)cc3)c3ccc(F)cc3)CC2)c(O)c1`, the growth inhibition in test [1] and in test [4] was 97% (active) throughout. The inhibition is 6% in test [2] and -6% in test [3]. Also, the result in test [5], in test [6], in test [7] and in test [8] was inactive.

`CCCCCCC(C)(C)c1cc(O)c2c3c(c(=O)oc2c1)CCN(Cc1ccccc1)C3`: the values for the growth inhibition in test [1] and in test [4] were 99% (active) and 100% (active), respectively. Moreover, the inhibition in test [2] was 3%; in test [3] it was 6%. The outcome in test [5], in test [6], in test [7] and in test [8] was inactive.

With `CC[C@H]1CN2CC[C@@H]1C[C@H]2[C@H](O)c1cc(N2CCC(C)CC2)nc2ccc(OC)cc12`, the growth inhibition in test [1] was 98% (active); in test [4] it was 99% (active). The values for the inhibition in test [2] and in test [3] were 16% and 1%, respectively. The outcome in test [5], in test [6], in test [7] and in test [8] was inactive.

Consider `O=C(NC1CCC(CN2CCC(c3c[nH]c4ccccc34)CC2)CC1)C1(O)c2ccccc2-c2ccccc21` (configuration not stated), for which the growth inhibition in test [1] was 46%; in test [4], 85% (active). The inhibition in test [2] was 22%; in test [3], -4%. In addition, the outcome in test [5], in test [6], in test [7] and in test [8] was inactive.

As to `CCCCCCC(C)c1cc(O)c2c(c1)OC(C)(C)c1ccncc1-2` (configuration not stated), the growth inhibition was 61% (active) in test [1] and 100% (active) in test [4]. Also, the values for the inhibition in test [2] and in test [3] were -3% and -4%, respectively. Besides, the outcome in test [5], in test [6], in test [7] and in test [8] was inactive.

Regarding `COc1ccc(CN2CCN(CCOC(c3ccccc3)c3ccccc3)CC2)c(O)c1`, the growth inhibition in test [1] is 84% (active); in test [4] it was 96% (active). Moreover, the figures for the inhibition in test [2] and in test [3] were 19% and 0%, respectively. Further, the outcome in test [5], in test [6], in test [7] and in test [8] was inactive.

Consider `COCC(=O)N(Cc1ccccc1-c1cccc(CNCCc2ccccc2)c1)C1CCN(Cc2ccccc2)CC1`, for which the figures for the growth inhibition in test [1] and in test [4] were 36% and 93% (active), respectively. Moreover, the inhibition in test [2] is 21%; in test [3] it was 3%. Further, the outcome in test [5], in test [6], in test [7] and in test [8] was inactive.

As to `CC(C)CNCc1cccc(-c2cccc(CN(C(=O)c3cccs3)C3CCN(Cc4ccccc4)CC3)c2)c1`, the growth inhibition in test [1] was 36%; in test [4], 90% (active). For the same compound, the inhibition in test [2] is 14%; in test [3] it was -4%. The result in test [5], in test [6], in test [7] and in test [8] was inactive.

Broadly, the inhibition is the relative decrease from the control value, in per cent.
